This passage reports Potency and activity change, negative = inhibition results from PubChem BioAssay (NCATS).

Inconclusive results are not listed. Entries that show only a call come without a potency. Values without a mark were called inactive. The source made the active and inactive calls. Calls come from the whole dose curve; as a rule, active = well fitted inhibition curve with a large enough effect; inconclusive = small, poorly fitted or top-dose-only effect; inactive = flat fitted curve, though single readings scatter. Positions of bridges follow the written chain, without caps; N, C: chain ends. Non-standard residues stand in square brackets, D forms with d. Residues, ends and D or L forms follow the SMILES beside them. ξ: configuration not given here. *: point of attachment. Octanoyl(6-Me) = CCC(C)CCCCC(=O)*; ξThr(3R) = C[C@@H](O)C(N)C(=O)O; dDab = NCC[C@@H](N)C(=O)O; Dab = NCC[C@H](N)C(=O)O

The test relates to Zika virus NS2B-NS3 protease. Kind of test: Primary screen GU AMC qHTS for Zika virus inhibitors (AID 1347154). Note: nearly all actives have a fitted effect of over 70% in size. The settings on record: Zika NS2B-NS3 unlinked protease, AMC fluorogenic substrate; series mostly up to 54.1 µM. The method in brief: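 Unlinked Zika NS2B hydrophilic domain–NS3 protease complex at 25 nM in 10 mM Tris-HCl pH 8.0, 0.01% Tween 20, with an AMC peptide substrate. Fluorescence change (340/450 nm) over 15 min at room temperature, normalized to controls, fitted to 4-parameter Hill.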
For `CN(C)CC[C@H](c1ccc(Cl)cc1)c1ccccn1`, the Potency entry was “inactive”. The same measure, in the same setting: then `CC1(C)[C@H](O[C@H]2O[C@H](C(=O)O)[C@@H](O)[C@H](O)[C@H]2O[C@@H]2O[C@H](C(=O)O)[C@@H](O)[C@H](O)[C@H]2O)CC[C@@]2(C)[C@H]1CC[C@]1(C)[C@H]2C(=O)C=C2[C@H]3C[C@@](C)(C(=O)O)CC[C@]3(C)CC[C@]21C`, with “inactive”; and `CCOC(=O)[C@H](CCc1ccccc1)N[C@@H](C)C(=O)N1[C@@H](C(=O)O)C[C@H]2CCC[C@@H]21`, with “inactive”.

With `COc1cc(C(C)C)c(Oc2cnc(NC(CO)CO)nc2N)cc1I`, the Potency entry was “inactive”. Turning to `Cc1cnc(NC(=O)Nc2cc(Br)c(C)cc2OC[C@@H]2CNCCO2)cn1`, the Potency result was “inactive”. The same measure, in the same setting: in the case of `C[C@]12CC[C@@H]3c4ccc(O)cc4CC[C@H]3[C@H]1CC[C@H]2O` it was “inactive”. On the same count and under the same terms, then `CC[C@H]1OC(=O)[C@H](C)[C@@H](O[C@H]2C[C@@](C)(OC)[C@@H](O)[C@H](C)O2)[C@H](C)[C@@H](O[C@@H]2O[C@H](C)C[C@H](N(C)C)[C@@H]2O)[C@](C)(OC)C[C@@H](C)C(=O)[C@H](C)[C@@H](O)[C@]1(C)O`, with “inactive”; and `Nc1nc(=O)n([C@H]2C[C@H](O)[C@@H](CO)O2)cc1F`, with “inactive”. With `CC(C)(C)[C@H](NC(=O)c1ccc(N)c(Cl)c1)C(=O)N1CCC[C@@H]1C(=O)N[C@H](C#N)CC(=O)O`, the activity change, negative = inhibition is 6.17% [at 6.83 µM]. Take `Cc1cc(O)c2c(c1)C(=O)c1cccc(O)c1C2=O`: the Potency entry was “inactive”. Regarding `NC(=O)N1CCC(CC(=O)N2CCC([C@H]3c4ncc(Br)cc4CCc4cc(Cl)cc(Br)c43)CC2)CC1`, the Potency result was “inactive”. In the case of `CC(C)(C)[N+]([O-])=Cc1ccc(S(=O)(=O)O)cc1S(=O)(=O)O`, the Potency entry was “inactive”. Same read-out and setting: in the case of `O=C(O)C=Cc1ccc(Cn2ccnc2)cc1` it was “inactive”; in that of `CC(C)(O)[C@H]1CC[C@@](C)([C@H]2[C@@H](O)C[C@@]3(C)[C@@H]4C[C@H](O[C@@H]5O[C@H](CO)[C@@H](O)[C@H](O)[C@@H]5O)[C@H]5C(C)(C)[C@@H](O[C@@H]6OC[C@@H](O)[C@H](O)[C@@H]6O)CC[C@@]56C[C@@]46CC[C@]23C)O1`, “inactive”. On the same count and under the same terms, in the case of `COC(=O)[C@H](CCCN=C(N)N)NS(=O)(=O)c1ccc(C)cc1` it was “inactive”. Still for that read-out and setting: in the case of `CC(C)[C@H](CO)Nc1nc(Nc2cccc(Cl)c2)c2ncn(C(C)C)c2n1` it was “inactive”. In the case of `Cc1cc(-c2nnc3n2CCCCC3)c(C)n1-c1ccccc1`, the Potency entry is “inactive”. The same measure, in the same setting: then `OCc1ccccc1O[C@@H]1O[C@H](CO)[C@H](O)[C@H](O)[C@H]1O`, with “inactive”; and `O=C1c2cccc(O)c2C(=O)c2c(O)cc(CO)cc21`, with “inactive”. With `COc1ccnc2[nH]cc(C(=O)C(=O)N3CCN(C(=O)c4ccccc4)C[C@@H]3C)c12`, the Potency result is “inactive”. Same read-out and setting: in the case of `CC(=O)C1=C(O)C=C2Oc3c(C(C)=O)c(O)c(C)c(O)c3C2(C)C1=O` (stereo unspecified) it was “inactive”; in that of `CN[C@H](CC(C)C)C(=O)N[C@H]1C(=O)N[C@@H](CC(N)=O)C(=O)N[C@@H]2C(=O)N[C@H]3C(=O)N[C@H](C(=O)N[C@H](C(=O)O)c4cc(O)cc(O)c4-c4cc3ccc4O)[C@H](O)c3ccc(c(Cl)c3)Oc3cc2cc(c3O[C@@H]2O[C@H](CO)[C@@H](O)[C@H](O)[C@@H]2O[C@H]2C[C@](C)(N)[C@H](O)[C@H](C)O2)Oc2ccc(cc2Cl)[C@H]1O`, “inactive”. With `O=C(CCCCCCC(=O)Nc1cccnc1)NO`, the Potency entry is “inactive”. Still for that read-out and setting: then `CCC(C)CCCCC(=O)N[C@@H](CCN)C(=O)NC(C(=O)N[C@H](CCN)C(=O)N[C@@H]1CCNC(=O)C([C@@H](C)O)NC(=O)[C@@H](CCN)NC(=O)[C@@H](CCN)NC(=O)[C@@H](CC(C)C)NC(=O)[C@H](Cc2ccccc2)NC(=O)[C@H](CCN)NC1=O)[C@@H](C)O` (stereo partly drawn) ({Octanoyl(6-Me)}-[Dab][ξThr(3R)][dDab][dDab][Dab]F[dL][dDab][dDab][ξThr(3R)]; lactam 4-C), with “inactive”; and `CC(C)(O)CC[C@@H](O)[C@](C)(O)[C@H]1CC[C@@]2(O)C3=CC(=O)[C@@H]4C[C@@H](O)[C@@H](O)C[C@]4(C)[C@@H]3CC[C@]12C`, with “inactive”; and `C[C@H](NC(=O)Cc1cc(F)cc(F)c1)C(=O)N[C@H](C(=O)OC(C)(C)C)c1ccccc1`, with “inactive”. On the same count and under the same terms, in the case of `CON=C(C(=O)N[C@@H]1C(=O)N2C(C(=O)O)=C(CSC(=O)c3ccco3)CS[C@H]12)c1csc(N)n1` it was “inactive”. Same read-out and setting: in the case of `CC(C)(C)c1nc2c3cc[nH]c(=O)c3c3cc(F)ccc3c2[nH]1` it was “inactive”. In the case of `O=C1NC(O)CCN1[C@@H]1O[C@H](CO)[C@H](O)[C@H]1O` (stereo partly specified), the Potency entry was “inactive”. Still for that read-out and setting: then `CCCNS(=O)(=O)Nc1ncnc(OCCOc2ncc(Br)cn2)c1-c1ccc(Br)cc1`, with “inactive”; and `Cc1cnn(C)c1C(=O)Nc1cc(Nc2ccc3c(C=Cc4ccccn4)n[nH]c3c2)ccc1F`, with “inactive”. The same measure, in the same setting: then `CCNC(=O)Nc1ccc(-c2nc3c(c(N4CCOC[C@H]4C)n2)CCN(C2COC2)C3)cc1`, with “inactive”. Take `CON=C(C(=O)N[C@@H]1C(=O)N2C(C(=O)O)=C(Cn3ccc(=N)n3CCO)CS[C@H]12)c1csc(N)n1`: the Potency result is “inactive”. The same measure, in the same setting: then `CC(=O)OC[C@@H]1O[C@@H](n2ccc(=O)[nH]c2=O)[C@H](OC(C)=O)[C@H]1OC(C)=O`, with “inactive”. On the same count and under the same terms, then `COc1cc2c(cc1O)CCC1C2CC[C@@]2(C)C1CC[C@@H]2O` (stereo partly specified), with “inactive”; and `O=[N+]([O-])c1cn2c(n1)OC[C@@H](OCc1ccc(OC(F)(F)F)cc1)C2`, with “inactive”.
